Results published in PubChem BioAssay AID1159580 (chemical genetic matrix, 2015).
Several values for one entry are separate records, joined by “and”; a condition that tells them apart may be missing. Equal entries are not always repeated. The campaign covered roughly 5,500 compounds. About 2,000 (36%) were called active. Roughly 18% stayed inconclusive and do not appear here. This is one part of the list. A number with no mark means an inactive call. Rule as the data show it: active = normalized growth mostly below about 0.91 (no sharp cut-off); inconclusive = no clear call, values can overlap the other calls; inactive = mostly above about 0.92.

Assay: chemical genetic growth profiling, strain panel (AID 1159580);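 also: tested at 20 µM; growth read once vehicle control cultures reached saturation at 30 °C; 1 = growth at the plate median or of vehicle wells; lower values mean less growth of the strain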
Settings: S. cerevisiae deletion strains, growth OD

Question: For `Cc1cc(NC(=O)C2=C(O)c3ccccc3S(=O)(=O)N2C)no1`, which normalized growth (locus YAL021C, strain ccr4, active compounds read low) is on record?
Answer: 0.959

Question: What about the normalized growth (locus YAL026C, strain drs2, active compounds read low) of the same molecule?
Answer: 0.97

Question: What about the normalized growth (locus YAL030W, strain snc1, active compounds read low) of the same molecule?
Answer: 0.969

Question: And the normalized growth (locus YBL061C, strain skt5, active compounds read low)?
Answer: 0.965

Question: And the normalized growth (locus YBR009C, strain hhf1, active compounds read low)?
Answer: 0.961

Question: And the normalized growth (locus YBR021W, strain FUR4, active compounds read low)?
Answer: 1.01

Question: What about the normalized growth (locus YBR023C, strain chs3, active compounds read low) of the same molecule?
Answer: 0.967

Question: What about the normalized growth (locus YBR171W, strain sec66, active compounds read low) of the same molecule?
Answer: 0.926

Question: What about the normalized growth (locus YBR229C, strain ROT2, active compounds read low) of the same molecule?
Answer: 0.991

Question: What about the normalized growth (locus YBR231C, strain swc5, active compounds read low) of the same molecule?
Answer: 0.972

Question: And the normalized growth (locus YBR279W, strain paf1, active compounds read low)?
Answer: 0.992

Question: And the normalized growth (locus YCL011C, strain gbp2, active compounds read low)?
Answer: 0.982

Question: What about the normalized growth (locus YCL016C, strain dcc1, active compounds read low) of the same molecule?
Answer: 0.968

Question: And the normalized growth (locus YCL029C, strain bik1, active compounds read low)?
Answer: 0.958

Question: What about the normalized growth (locus YCL069W, strain vba3, active compounds read low) of the same molecule?
Answer: 0.963

Question: And the normalized growth (locus YCR088W, strain abp1, active compounds read low)?
Answer: 0.964

Question: And the normalized growth (locus YDL005C, strain med2, active compounds read low)?
Answer: 0.984

Question: What about the normalized growth (locus YDL035C, strain GPR1, active compounds read low) of the same molecule?
Answer: 0.981

Question: And the normalized growth (locus YDL040C, strain nat1, active compounds read low)?
Answer: 0.964

Question: What about the normalized growth (locus YDL074C, strain BRE1, active compounds read low) of the same molecule?
Answer: 1.03

Question: And the normalized growth (locus YDL101C, strain DUN1, active compounds read low)?
Answer: 0.997

Question: What about the normalized growth (locus YDL134C, strain PPH21, active compounds read low) of the same molecule?
Answer: 0.995

Question: What about the normalized growth (locus YDL185W, strain tfp1, active compounds read low) of the same molecule?
Answer: 0.876 (active)

Question: What about the normalized growth (locus YDL192W, strain arf1, active compounds read low) of the same molecule?
Answer: 0.952

Question: What about the normalized growth (locus YDR001C, strain nth1, active compounds read low) of the same molecule?
Answer: 0.95

Question: What about the normalized growth (locus YDR069C, strain doa4, active compounds read low) of the same molecule?
Answer: 0.99

Question: What about the normalized growth (locus YDR101C, strain arx1, active compounds read low) of the same molecule?
Answer: 1.01

Question: What about the normalized growth (locus YDR137W, strain rgp1, active compounds read low) of the same molecule?
Answer: 1

Question: And the normalized growth (locus YDR150W, strain NUM1, active compounds read low)?
Answer: 0.975

Question: And the normalized growth (locus YDR159W, strain sac3, active compounds read low)?
Answer: 0.983

Question: And the normalized growth (locus YDR162C, strain NBP2, active compounds read low)?
Answer: 0.961

Question: What about the normalized growth (locus YDR195W, strain ref2) of the same molecule?
Answer: 0.965

Question: What about the normalized growth (locus YDR297W, strain sur2, active compounds read low) of the same molecule?
Answer: 0.973

Question: What about the normalized growth (locus YDR318W, strain mcm21, active compounds read low) of the same molecule?
Answer: 0.966

Question: What about the normalized growth (locus YDR334W, strain swr1, active compounds read low) of the same molecule?
Answer: 0.963

Question: What about the normalized growth (locus YDR335W, strain msn5, active compounds read low) of the same molecule?
Answer: 0.964

Question: What about the normalized growth (locus YDR388W, active compounds read low) of the same molecule?
Answer: 0.945

Question: And the normalized growth (locus YDR392W, strain spt3, active compounds read low)?
Answer: 0.905

Question: And the normalized growth (locus YDR502C, strain sam2, active compounds read low)?
Answer: 0.98

Question: And the normalized growth (locus YEL003W, strain gim4, active compounds read low)?
Answer: 0.959

Question: And the normalized growth (locus YEL037C, strain rad23, active compounds read low)?
Answer: 0.961

Question: And the normalized growth (locus YEL061C, strain CIN8 (second series), active compounds read low)?
Answer: 0.951

Question: What about the normalized growth (locus YEL061C, strain CIN8, active compounds read low) of the same molecule?
Answer: 0.977

Question: What about the normalized growth (locus YER015W, strain faa2, active compounds read low) of the same molecule?
Answer: 0.98

Question: What about the normalized growth (locus YER016W, strain bim1, active compounds read low) of the same molecule?
Answer: 0.946

Question: What about the normalized growth (locus YER110C, active compounds read low) of the same molecule?
Answer: 0.937

Question: What about the normalized growth (locus YER111C, strain swi4, active compounds read low) of the same molecule?
Answer: 0.962

Question: What about the normalized growth (locus YER155C, strain BEM2 (second series), active compounds read low) of the same molecule?
Answer: 0.976

Question: And the normalized growth (locus YER155C, strain BEM2, active compounds read low)?
Answer: 0.975

Question: And the normalized growth (locus YER167W, strain BCK2, active compounds read low)?
Answer: 0.985

Question: What about the normalized growth (locus YFR010W, strain ubp6, active compounds read low) of the same molecule?
Answer: 1

Question: And the normalized growth (locus YGL078C, strain dbp3, active compounds read low)?
Answer: 0.965

Question: What about the normalized growth (locus YGL086W, strain mad1, active compounds read low) of the same molecule?
Answer: 0.999

Question: What about the normalized growth (locus YGL167C, strain pmr1, active compounds read low) of the same molecule?
Answer: 0.978

Question: What about the normalized growth (locus YGL173C, strain kem1, active compounds read low) of the same molecule?
Answer: 0.984

Question: What about the normalized growth (locus YGL227W, strain vid30, active compounds read low) of the same molecule?
Answer: 0.973

Question: What about the normalized growth (locus YGL240W, strain doc1, active compounds read low) of the same molecule?
Answer: 0.995

Question: What about the normalized growth (locus YGL248W, strain PDE1, active compounds read low) of the same molecule?
Answer: 0.994

Question: And the normalized growth (locus YGL253W, strain hxk2, active compounds read low)?
Answer: 0.957

Question: What about the normalized growth (locus YGR078C, strain PAC10, active compounds read low) of the same molecule?
Answer: 0.995

Question: And the normalized growth (locus YGR135W, strain pre9, active compounds read low)?
Answer: 0.929

Question: What about the normalized growth (locus YGR252W, strain gcn5, active compounds read low) of the same molecule?
Answer: 0.998

Question: And the normalized growth (locus YHR013C, strain ard1, active compounds read low)?
Answer: 0.98

Question: And the normalized growth (locus YHR027C, strain rpn1, active compounds read low)?
Answer: 0.97

Question: What about the normalized growth (locus YHR030C, strain SLT2, active compounds read low) of the same molecule?
Answer: 0.965 and 0.916

Question: And the normalized growth (locus YHR079C, strain IRE1 (second series), active compounds read low)?
Answer: 0.939

Question: And the normalized growth (locus YHR079C, strain IRE1, active compounds read low)?
Answer: 0.93

Question: What about the normalized growth (locus YHR094C, strain hxt1, active compounds read low) of the same molecule?
Answer: 0.945

Question: What about the normalized growth (locus YHR129C, strain ARP1, active compounds read low) of the same molecule?
Answer: 0.972

Question: What about the normalized growth (locus YHR142W, strain chs7, active compounds read low) of the same molecule?
Answer: 0.991

Question: And the normalized growth (locus YHR200W, strain rpn10, active compounds read low)?
Answer: 0.947

Question: And the normalized growth (locus YIL066C, strain RNR3, active compounds read low)?
Answer: 1.01

Question: And the normalized growth (locus YIL073C, strain SPO22, active compounds read low)?
Answer: 0.881

Question: What about the normalized growth (locus YIL125W, strain kgd1, active compounds read low) of the same molecule?
Answer: 0.939

Question: And the normalized growth (locus YIR030C, strain dcg1, active compounds read low)?
Answer: 0.928

Question: What about the normalized growth (locus YJL092W, strain hpr5, active compounds read low) of the same molecule?
Answer: 0.97

Question: And the normalized growth (locus YJL095W, strain BCK1 (second series), active compounds read low)?
Answer: 0.971

Question: And the normalized growth (locus YJL095W, strain BCK1, active compounds read low)?
Answer: 1.01 and 0.962

Question: What about the normalized growth (locus YJL115W, strain asf1, active compounds read low) of the same molecule?
Answer: 0.966

Question: What about the normalized growth (locus YJL129C, strain trk1, active compounds read low) of the same molecule?
Answer: 0.924

Question: And the normalized growth (locus YJL134W, strain LCB3, active compounds read low)?
Answer: 0.965

Question: What about the normalized growth (locus YJL154C, strain vps35, active compounds read low) of the same molecule?
Answer: 0.939

Question: What about the normalized growth (locus YJL164C, strain tpk1, active compounds read low) of the same molecule?
Answer: 0.974

Question: What about the normalized growth (locus YJL166W, strain qcr8, active compounds read low) of the same molecule?
Answer: 1

Question: And the normalized growth (locus YJL168C, strain set2, active compounds read low)?
Answer: 0.953

Question: And the normalized growth (locus YJL187C, strain SWE1 (second series), active compounds read low)?
Answer: 1

Question: What about the normalized growth (locus YJR043C, strain POL32, active compounds read low) of the same molecule?
Answer: 1.02
